A short description of the experiment: SNB-19 glioblastoma cell viability over time, late-stage follow-up, mechanism study for HRAS target identification, CellTiter-Glo ATP luminescence, 8-48 h, dry powder (AID 720611). (ATP-based viability assays read luminescence as a measure of living cells.)

Results with a measured potency or affinity are listed apart. Activity calls are given as the source filed them.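 How the source made its calls: active means viability loss with half-effect dose no higher than twice the top dose, at all three exposure times; inconclusive means exposure times disagree or give unclear fits; inactive means inactive at every exposure time.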

On to `CCC(=O)N(c1ccc(OC)c(Cl)c1)C(C(=O)NCCc1ccccc1)c1cccs1` (configuration not stated), for which the molecule was called inactive.

`Cc1onc(C(=O)N2CCN(C(c3ccncc3)c3ccncc3)CC2)c1[N+](=O)[O-]`: the result was inactive.

Source of the values: PubChem BioAssay AID720611 (Broad Institute, 2013).
